The values that follow come from PubChem BioAssay.

Assay [1] is described as follows: rapamycin-like changes in RPL19A-GFP expression – cell-based, S. cerevisiae, multiplex flow cytometry, primary screen (AID 1862).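 Also: lower values mimic rapamycin by blocking the RPL19A rise seen in DMSO cells.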 As to conditions: S. cerevisiae RPL19A-GFP strain, flow cytometry fluorescence, 3 h; at 10 µM; stronger effect = lower value. In general terms: Flow cytometry measures light scatter and fluorescence of single cells or particles in a stream.
The nature of assay [2]: TOR pathway GLN3 branch reporter MEP2-GFP changes – S. cerevisiae, multiplex flow cytometry, primary screen (AID 1867;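 active = GFP response, as percent of the DMSO control, above the screen-wide mean plus 3 SD, about 139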;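 also: median GFP channel fluorescence of barcode-gated MEP2-GFP cells measured by flow cytometry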). As to conditions: S. cerevisiae MEP2-GFP strain, 3 h, at 10 µM, stronger effect = higher value, 100% means same as DMSO wells.
The nature of assay [3]: TOR pathway RTG branch CIT2 reporter changes – S. cerevisiae, GFP fusion, multiplex flow cytometry, primary screen (AID 1870;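 active = percent response above a set limit, the screen-wide mean plus 3 SD, cut at about 130% in these data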;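 also: barcoded CIT2-GFP strain pooled with four other GFP strains with rapamycin as positive control; median GFP fluorescence per well over plate mean of DMSO wells so 100% = DMSO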). As to conditions: S. cerevisiae CIT2-GFP expression, 3 h, at 10 µM, stronger effect = higher value.
A short description of assay [4]: TOR pathway LAP4-GFP level changes – S. cerevisiae, multiplex flow cytometry, primary screen (AID 1873;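 active = GFP signal, as percent of the solvent control, above the screen mean plus 3 SD, about 149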). As to conditions: S. cerevisiae LAP4-GFP expression, 3 h, at 10 µM, stronger effect = higher value.
A short description of assay [5]: yeast AGP1-GFP level changes, GLN3 branch – cell-based, multiplex flow cytometry, S. cerevisiae, primary screen (AID 1887;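 active = GFP signal above the screen-wide mean plus 3 SD, that is over about 124.5% of the solvent control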;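 also: AGP1-GFP fusion strain of S. cerevisiae within a five-strain barcoded multiplex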). As to conditions: 3 h, at 10 µM, stronger effect = higher value.
The nature of assay [6]: reduced mouse 2C T cell binding to pMHC/ICAM-1 vesicles – MLPCN validation set, flow cytometry, LFA-1/ICAM-1 modulator project, pilot screen (AID 2523;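 active = response below a set limit, under 55% cells CD8-positive and vesicle-bound, and CD8 cells' 90th-percentile brightness under 279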;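 as to vesicle binding response: mean PE anti-B7-1 fluorescence of CD8+ cells relative to row control; 100% = QL9-loaded vesicles with DMSO vehicle in the same plate row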). As to conditions: 2C mouse CD8+ T cells, at 7 µM, stronger effect = lower value; double positive events: measured here: CD8+/vesicle+ event percentage.
The target of assay [7] is Integrin beta-1 (Homo sapiens) + Integrin alpha-4 (Homo sapiens) (UniProt P13612+P05556). As to the kind of experiment: alpha4beta1 integrin LIBS antibody binding reduction – U937 cells, HUTS-21 mAb, flow cytometry, validation set, VLA-4 allosteric modulator project, pilot screen (AID 2674;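 active = inhibition above 50%, about 3 SD of the validation set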;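 also: antibody binding induced by the VLA-4 ligand LDV present at three times its Kd; 0% = LDV ligand with antibody and no compound and 100% = antibody without LDV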). As to conditions: HUTS-21 LIBS mAb binding, at 6.7 µM, stronger effect = higher value, binding induced by LDV ligand.
Sequence of Integrin beta-1 (Homo sapiens) + Integrin alpha-4 (Homo sapiens) (P05556 whole entry, looked up): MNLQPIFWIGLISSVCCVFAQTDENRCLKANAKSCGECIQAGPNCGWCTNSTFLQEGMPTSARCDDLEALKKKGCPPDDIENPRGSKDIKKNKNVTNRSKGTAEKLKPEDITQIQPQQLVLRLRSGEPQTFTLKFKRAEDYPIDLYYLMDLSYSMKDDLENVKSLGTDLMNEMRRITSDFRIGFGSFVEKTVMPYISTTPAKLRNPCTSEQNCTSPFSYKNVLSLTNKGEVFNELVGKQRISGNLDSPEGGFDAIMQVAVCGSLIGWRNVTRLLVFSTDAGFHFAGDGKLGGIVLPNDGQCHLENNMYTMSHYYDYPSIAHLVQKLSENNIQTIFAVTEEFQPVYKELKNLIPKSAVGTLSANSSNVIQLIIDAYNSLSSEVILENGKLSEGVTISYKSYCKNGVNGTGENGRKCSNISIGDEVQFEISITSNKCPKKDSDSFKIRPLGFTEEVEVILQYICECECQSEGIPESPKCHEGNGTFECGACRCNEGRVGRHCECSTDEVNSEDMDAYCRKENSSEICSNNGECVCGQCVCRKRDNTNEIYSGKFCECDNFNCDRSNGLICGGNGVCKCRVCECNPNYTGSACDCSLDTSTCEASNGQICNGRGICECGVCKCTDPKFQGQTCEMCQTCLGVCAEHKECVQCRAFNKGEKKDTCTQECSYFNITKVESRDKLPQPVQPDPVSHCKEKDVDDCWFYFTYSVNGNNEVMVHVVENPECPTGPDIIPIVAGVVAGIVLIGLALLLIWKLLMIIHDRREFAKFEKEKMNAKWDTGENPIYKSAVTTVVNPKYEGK
Sequence of Integrin beta-1 (Homo sapiens) + Integrin alpha-4 (Homo sapiens) (P13612 whole entry, looked up): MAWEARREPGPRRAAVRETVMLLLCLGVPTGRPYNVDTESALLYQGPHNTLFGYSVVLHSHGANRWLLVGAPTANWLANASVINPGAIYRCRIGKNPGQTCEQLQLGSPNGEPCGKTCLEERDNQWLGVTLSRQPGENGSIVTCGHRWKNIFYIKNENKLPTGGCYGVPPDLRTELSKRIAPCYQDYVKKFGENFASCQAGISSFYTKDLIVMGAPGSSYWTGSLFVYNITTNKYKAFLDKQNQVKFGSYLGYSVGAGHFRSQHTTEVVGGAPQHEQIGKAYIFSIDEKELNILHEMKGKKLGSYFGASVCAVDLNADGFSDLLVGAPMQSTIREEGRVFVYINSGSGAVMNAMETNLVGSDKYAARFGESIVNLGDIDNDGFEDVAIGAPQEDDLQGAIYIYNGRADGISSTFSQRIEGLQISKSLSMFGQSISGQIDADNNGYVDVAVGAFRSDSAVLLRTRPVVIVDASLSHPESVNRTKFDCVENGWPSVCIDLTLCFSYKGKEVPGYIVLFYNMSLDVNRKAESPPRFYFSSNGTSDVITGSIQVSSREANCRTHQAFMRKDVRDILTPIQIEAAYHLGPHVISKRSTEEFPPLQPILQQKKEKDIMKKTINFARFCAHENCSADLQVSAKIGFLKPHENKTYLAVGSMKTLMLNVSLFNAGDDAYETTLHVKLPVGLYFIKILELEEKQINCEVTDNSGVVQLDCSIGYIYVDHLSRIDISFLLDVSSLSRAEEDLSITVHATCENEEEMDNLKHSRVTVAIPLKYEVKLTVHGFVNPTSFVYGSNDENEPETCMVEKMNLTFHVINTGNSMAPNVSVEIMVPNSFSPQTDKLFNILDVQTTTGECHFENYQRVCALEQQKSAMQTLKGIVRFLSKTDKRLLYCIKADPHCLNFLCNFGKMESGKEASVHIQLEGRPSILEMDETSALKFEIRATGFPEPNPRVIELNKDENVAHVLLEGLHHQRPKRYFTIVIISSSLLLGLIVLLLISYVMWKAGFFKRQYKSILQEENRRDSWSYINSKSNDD

The nature of assay [8]: calorie-restriction mimetic ROS inhibitors, yeast – validation compound set, pilot screen (AID 2706;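 active = superoxide response below 65% of plate, a cut near 3 SD across the whole screen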;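 also: yeast exposed to compound for one week at 30 degrees C before staining; 100% = mean of all compound wells on the same plate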). As to conditions: S. cerevisiae aging, superoxide DHE fluorescence; at 10 µM; stronger effect = lower value.
Assay [9] concerns the target Beta-adrenergic receptor kinase 1 (Homo sapiens) (UniProt P25098). Put plainly: GRK2 binders displacing RNA aptamer, biochemical, validation, human GRK2, bead flow cytometry (AID 488806;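 active = aptamer binding inhibition above 30%, about 3 SD of noise from non-fluorescent compounds; inactive = inhibition at or below 30%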). As to conditions: bead-bound GRK2, FAM-aptamer displacement, at 10 µM, stronger effect = higher value.
The target in assay [10] is Beta-2 adrenergic receptor (Homo sapiens) (UniProt P07550). Put plainly: agonist-induced loss of surface beta2AR – cell-based, FAP fluorogen, flow cytometry, validation set, pilot screen (AID 504459;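 active = percent response above 42, roughly 3 SD of non-fluorescent test compounds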;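 also: agonist-driven loss of surface beta2AR via internalization measured by FAP dye flow cytometry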). As to conditions: Am2.2-beta2AR cells, at 10 µM, stronger effect = higher value.
Sequence of Beta-2 adrenergic receptor (Homo sapiens) (P07550 whole entry, looked up): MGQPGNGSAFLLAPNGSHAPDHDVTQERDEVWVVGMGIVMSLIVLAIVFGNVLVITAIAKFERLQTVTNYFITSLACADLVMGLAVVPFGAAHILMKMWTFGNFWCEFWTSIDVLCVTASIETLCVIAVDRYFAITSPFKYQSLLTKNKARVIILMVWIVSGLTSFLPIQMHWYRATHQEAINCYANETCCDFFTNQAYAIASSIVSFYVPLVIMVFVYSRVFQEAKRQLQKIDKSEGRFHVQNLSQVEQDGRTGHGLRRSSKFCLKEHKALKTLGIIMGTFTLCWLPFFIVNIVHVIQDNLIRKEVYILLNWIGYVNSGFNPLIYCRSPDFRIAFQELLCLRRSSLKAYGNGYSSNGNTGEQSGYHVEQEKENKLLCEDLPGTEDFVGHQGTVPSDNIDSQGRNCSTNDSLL
For assay [11], the target named is AP-2 complex subunit beta (Homo sapiens) (UniProt P63010). As to the kind of experiment: beta-arrestin/AP2 interaction blockers – biochemical, validation set, GST-AP2 beads, flow cytometry, pilot screen (AID 504541;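 active = inhibition above 54%, about 3 SD of non-fluorescent compounds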;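 also: AP2 carries R879A mutation and is captured from E. coli lysate; bead-bound FITC arrestin peptide fluorescence measuring arrestin peptide binding to AP2; 0% = DMSO wells and 100% = excess unlabeled arrestin peptide control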). As to conditions: FITC arrestin peptide, at 10 µM, stronger effect = higher value, AP2 beta2 appendage fragment, R879A mutant.
Sequence of AP-2 complex subunit beta (Homo sapiens) (P63010 whole entry, looked up, the tested form may be a part, one chain of several): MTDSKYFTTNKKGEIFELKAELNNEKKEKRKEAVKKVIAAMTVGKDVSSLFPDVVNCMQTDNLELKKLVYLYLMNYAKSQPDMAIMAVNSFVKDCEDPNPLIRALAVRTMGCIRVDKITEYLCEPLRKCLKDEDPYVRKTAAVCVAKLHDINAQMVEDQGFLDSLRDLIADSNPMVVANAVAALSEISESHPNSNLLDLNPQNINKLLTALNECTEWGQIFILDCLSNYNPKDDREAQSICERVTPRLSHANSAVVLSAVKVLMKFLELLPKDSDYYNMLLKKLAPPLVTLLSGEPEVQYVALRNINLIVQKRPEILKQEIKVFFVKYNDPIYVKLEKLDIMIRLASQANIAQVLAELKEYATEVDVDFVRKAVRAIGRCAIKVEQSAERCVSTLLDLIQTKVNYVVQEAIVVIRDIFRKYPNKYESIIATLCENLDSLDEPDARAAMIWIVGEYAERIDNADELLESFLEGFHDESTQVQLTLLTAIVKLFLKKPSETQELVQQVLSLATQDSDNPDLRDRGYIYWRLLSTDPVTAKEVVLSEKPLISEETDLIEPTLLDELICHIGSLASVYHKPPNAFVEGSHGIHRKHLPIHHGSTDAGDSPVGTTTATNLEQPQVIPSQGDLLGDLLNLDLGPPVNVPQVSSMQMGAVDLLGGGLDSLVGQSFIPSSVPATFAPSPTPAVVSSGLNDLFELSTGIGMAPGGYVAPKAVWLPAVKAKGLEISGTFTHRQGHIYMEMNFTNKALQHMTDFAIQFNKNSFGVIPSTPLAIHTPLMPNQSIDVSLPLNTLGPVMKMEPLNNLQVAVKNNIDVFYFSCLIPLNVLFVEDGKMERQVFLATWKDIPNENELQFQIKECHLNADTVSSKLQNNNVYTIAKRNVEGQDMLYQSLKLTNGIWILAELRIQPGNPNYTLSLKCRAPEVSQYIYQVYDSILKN
Assay [12] is described as follows: cytosolic pH regulators acting via V-ATPase – S. cerevisiae, pHLuorin, HTS validation (AID 504600; in the data active = response above about 15%;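 also: plate controls were DMSO for no effect and reference compound for full effect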). As to conditions: V-ATPase proton transport, at 10 µM, stronger effect = higher value.
Assay [13] concerns anti-desmoglein-3 scFv antibody binding to human DSG3. Put plainly: blockers of pathogenic pemphigus antibody–desmoglein-3 binding – biochemical, validation compound set, bead-based, flow cytometry, pilot screen (AID 588368;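 active = binding below the plate cutoff, the plate median minus 3 SD, with a reading above zero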;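 also: signal is the median channel fluorescence of bead-bound GFP antibody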). As to conditions: Protein G beads, DSG3-Fc, scFv-GFP binding, at 10 µM, stronger effect = lower value.
The nature of assay [14]: Nile Red efflux blockade in pump-expressing yeast – validation compound set, multiplex, phenotypic, pilot screen (AID 588506;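 active = efflux inhibition above 0.42, the validation set average plus 4 SD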;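 also: Nile Red retained in cells so higher fluorescence means more efflux inhibition; 0 = negative control wells and 1 = enniatin B 25 µM full block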). As to conditions: S. cerevisiae pump-expressing triplex, Nile Red efflux flow cytometry; at 10 µM; stronger effect = higher value; the pumps come from Candida albicans.
In assay [15] the target is ATP-binding cassette sub-family B member 6 (Homo sapiens) (UniProt Q9NP58). Put plainly: blockers of ABCB6-driven porphyrin uptake – K562-ABCB6 cells, flow cytometry, validation set, pilot screen (AID 588550;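 active = inhibition above the screen-wide mean plus 3 SD, about 51%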;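 also: 0% = DMSO wells and 100% = benzethonium chloride 70 µM positive control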). As to conditions: K562-ABCB6 porphyrin accumulation, 1 h, at 10 µM, stronger effect = higher value.
Sequence of ATP-binding cassette sub-family B member 6 (Homo sapiens) (Q9NP58 whole entry, looked up): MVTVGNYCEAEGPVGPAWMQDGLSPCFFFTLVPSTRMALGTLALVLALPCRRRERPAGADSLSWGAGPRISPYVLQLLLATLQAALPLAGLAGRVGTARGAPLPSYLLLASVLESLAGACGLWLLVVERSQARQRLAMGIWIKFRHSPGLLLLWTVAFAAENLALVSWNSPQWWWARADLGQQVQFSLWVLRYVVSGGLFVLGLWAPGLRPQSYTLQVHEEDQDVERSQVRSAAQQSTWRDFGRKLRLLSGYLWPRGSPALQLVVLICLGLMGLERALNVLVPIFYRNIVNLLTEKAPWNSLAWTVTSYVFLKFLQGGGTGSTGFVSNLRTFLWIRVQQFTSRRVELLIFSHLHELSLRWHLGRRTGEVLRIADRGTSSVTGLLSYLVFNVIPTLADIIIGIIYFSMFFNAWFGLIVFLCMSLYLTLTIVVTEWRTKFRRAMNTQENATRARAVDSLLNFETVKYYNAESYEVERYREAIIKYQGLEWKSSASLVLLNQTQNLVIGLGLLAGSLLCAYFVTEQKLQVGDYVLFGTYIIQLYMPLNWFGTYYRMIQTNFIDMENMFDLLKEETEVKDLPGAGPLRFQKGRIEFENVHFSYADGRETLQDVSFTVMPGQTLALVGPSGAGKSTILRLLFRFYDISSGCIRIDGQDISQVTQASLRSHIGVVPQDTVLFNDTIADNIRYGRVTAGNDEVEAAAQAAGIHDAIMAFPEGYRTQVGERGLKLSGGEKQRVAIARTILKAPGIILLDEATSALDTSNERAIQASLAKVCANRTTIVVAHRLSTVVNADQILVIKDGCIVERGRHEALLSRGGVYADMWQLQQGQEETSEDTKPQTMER
Assay [16] can be described thus: AML differentiation inducers, ER-HoxA9 marrow cells – cell-based, GFP/MAC1 double positive, flow cytometry, validation set, primary screen (AID 588685;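 active = differentiation response of at least 50%, scaled between solvent and reference control, from cells with both markers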;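 also: compound exposure lasts four days before antibody staining and flow analysis; 0% = DMSO wells and 100% = 5 µM fulvestrant positive control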). As to conditions: stronger effect = higher value, normalized: vehicle 0, fulvestrant 100.

Inconclusive results are not listed. Calls of active or inactive are those of the source. Rule as the data show it, unless noted: active = percent of DMSO control GFP below about 86%; inactive = the rest, inconclusive results apart.

Sequence of Beta-adrenergic receptor kinase 1 (Homo sapiens) (P25098 whole entry, looked up): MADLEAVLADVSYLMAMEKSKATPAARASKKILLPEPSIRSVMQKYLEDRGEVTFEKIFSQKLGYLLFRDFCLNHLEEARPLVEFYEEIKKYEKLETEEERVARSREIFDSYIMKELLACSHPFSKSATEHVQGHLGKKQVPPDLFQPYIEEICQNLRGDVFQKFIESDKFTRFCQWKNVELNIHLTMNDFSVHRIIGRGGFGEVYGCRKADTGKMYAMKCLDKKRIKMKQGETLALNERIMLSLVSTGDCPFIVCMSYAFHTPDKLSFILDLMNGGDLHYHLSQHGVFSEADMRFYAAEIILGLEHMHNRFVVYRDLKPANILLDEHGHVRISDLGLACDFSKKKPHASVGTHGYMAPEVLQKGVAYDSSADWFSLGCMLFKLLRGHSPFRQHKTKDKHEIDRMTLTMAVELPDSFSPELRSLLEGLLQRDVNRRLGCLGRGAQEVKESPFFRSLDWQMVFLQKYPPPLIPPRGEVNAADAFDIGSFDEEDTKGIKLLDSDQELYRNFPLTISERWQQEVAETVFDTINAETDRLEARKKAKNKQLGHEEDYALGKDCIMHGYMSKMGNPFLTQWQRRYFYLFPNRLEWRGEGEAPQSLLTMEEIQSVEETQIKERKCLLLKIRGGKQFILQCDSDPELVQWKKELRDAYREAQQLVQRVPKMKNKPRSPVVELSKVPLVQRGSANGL

For `CC1(C)Cc2nc3sc4c(=O)n(CC(N)=O)cnc4c3cc2CO1`, the percent of DMSO control GFP in assay [1] was 90.9% (inactive). For the same molecule, the results for the GFP response vs DMSO in [2] and in assay [4] were 134% (inactive) and 73.2% (inactive), respectively. Moreover, the percent response of DMSO control in [3] was 115% (inactive). Further, the GFP response, % of DMSO in [5] is 82.2% (inactive). The molecule further showed a double positive events in assay [6] of 67.5%. Also, the vesicle binding response in assay [6] is 159% (inactive). The figures for the inhibition in assay [7], in assay [11] and in [15] were 3.55% (inactive), 12.8% (inactive) and 14% (inactive), respectively. Besides, the superoxide response (% of plate) in assay [8] was 102% (inactive). In [9], the aptamer binding inhibition was 10% (inactive). For the same molecule, the response in assay [10] was -4.57% (inactive); in assay [12] it was -2.49% (inactive). Moreover, in [13], the binding (% of control) was 97% (inactive). Further, the efflux inhibition (fraction of control) in [14] is 0.41 (inactive). In addition, the differentiation response in assay [16] is -9.01% (inactive).

Turning to `Cc1ccc(C(=O)Nc2ccccc2C(=O)NC(C(=O)O)C(C)C)cc1` (stereo not drawn), in [1], the percent of DMSO control GFP is 96.7% (inactive). For the same molecule, the GFP response vs DMSO in [2] is 109% (inactive); in assay [4], 115% (inactive). Also, the percent response of DMSO control in assay [3] is 89.1% (inactive). Also, the GFP response, % of DMSO in assay [5] is 101% (inactive). In assay [6], this molecule displayed a double positive events of 57.3%. Further, the vesicle binding response in [6] was 175% (inactive). Also, the inhibition in assay [7] is -19.5% (inactive); in assay [11], 10.5% (inactive); in assay [15], 3% (inactive). Further, in assay [8], the superoxide response (% of plate) was 116% (inactive). In assay [9], the aptamer binding inhibition is 3% (inactive). For the same molecule, the response in assay [10] is -2.49% (inactive); in [12] it was 0.12% (inactive). Further, in [13], the binding (% of control) is 99.1% (inactive). The efflux inhibition (fraction of control) in assay [14] was -0.06 (inactive). Besides, the differentiation response in assay [16] is -13.6% (inactive).

As for `O=C(Oc1ccccc1)Oc1ccc2c(c1)oc(=O)c1ccccc12`, in [1], the percent of DMSO control GFP is 96.3% (inactive). For the same molecule, the GFP response vs DMSO in [2] was 126% (inactive); in assay [4], 90.2% (inactive). Moreover, the percent response of DMSO control in assay [3] is 106% (inactive). For the same molecule, the GFP response, % of DMSO in [5] is 102% (inactive). This molecule also showed a double positive events in assay [6] of 60.1%. Moreover, the vesicle binding response in [6] is 230% (inactive). For the same molecule, the inhibition in assay [7] is -6.15% (inactive); in assay [11], 4.7% (inactive); in assay [15], 4% (inactive). In addition, in [8], the superoxide response (% of plate) was 78.2% (inactive). Moreover, in assay [9], the aptamer binding inhibition is 2% (inactive). Further, the figures for the response in assay [10] and in assay [12] were 4.41% (inactive) and 0.05% (inactive), respectively. In assay [13], the binding (% of control) was 94.7% (inactive). Moreover, the efflux inhibition (fraction of control) in assay [14] was 0.34 (inactive). In addition, in assay [16], the differentiation response was 8.19% (inactive).

Regarding `Cc1coc2cc3oc(=O)c(CCC(=O)O)c(C)c3cc12`, the percent of DMSO control GFP in assay [1] is 95.4% (inactive). Moreover, the GFP response vs DMSO is 101% (inactive) in assay [2] and 147% (inactive) in assay [4]. Moreover, the percent response of DMSO control in assay [3] is 92% (inactive). Moreover, the GFP response, % of DMSO in assay [5] was 86.8% (inactive). The molecule further had a double positive events in [6] of 58.9%. For the same molecule, in assay [6], the vesicle binding response is 223% (inactive). The inhibition in [7] is -11.3% (inactive); in [11], 20.5% (inactive); in assay [15] it was 6% (inactive). The superoxide response (% of plate) in assay [8] is 109% (inactive). Moreover, the aptamer binding inhibition in assay [9] is 1% (inactive). The response in assay [10] is -0.85% (inactive); in [12], -3.3% (inactive). Also, the binding (% of control) in assay [13] was 106% (inactive). Besides, the efflux inhibition (fraction of control) in assay [14] was -0.17 (inactive). Moreover, the differentiation response in [16] was -2.4% (inactive).

Broadly, the inhibition is the drop in the measured response relative to a control, in per cent.
